Data as given in PubChem BioAssay AID1159580 (chemical genetic matrix, 2015).
Where “and” joins values, the source holds several entries; their conditions need not be identical. Identical values can stand only once. The whole screen tested about 5,500 compounds, of which about 2,000 (36%) were called active. Roughly 18% stayed inconclusive and do not appear here. Cut-off read from the data, not from the text of the source: active = normalized growth mostly below about 0.91 (no sharp cut-off); inconclusive = no clear call, values can overlap the other calls; inactive = mostly above about 0.92. This is one part of the list.

Assay: chemical genetic growth profiling, strain panel (AID 1159580);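 note: tested at 20 µM; growth read once vehicle control cultures reached saturation at 30 °C; 1 = growth at the plate median or of vehicle wells; lower values mean less growth of the strain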
Conditions: S. cerevisiae deletion strains, growth OD

Measured: normalized growth

O=C1O[C@@H](CO)[C@H](O)[C@@H](O)[C@@H]1O
inactive: locus YAL021C, strain ccr4, stronger effect = lower value 0.997 | locus YAL026C, strain drs2, stronger effect = lower value 1.03 | locus YAL030W, strain snc1, stronger effect = lower value 1.01 | locus YBL061C, strain skt5, stronger effect = lower value 1.03 | locus YBR009C, strain hhf1, stronger effect = lower value 1.01 | locus YBR021W, strain FUR4, stronger effect = lower value 0.999 | locus YBR023C, strain chs3, stronger effect = lower value 1.02 | locus YBR171W, strain sec66, stronger effect = lower value 1.03 | locus YBR229C, strain ROT2, stronger effect = lower value 1 | locus YBR231C, strain swc5, stronger effect = lower value 1.08 | locus YBR279W, strain paf1, stronger effect = lower value 1.01 | locus YCL011C, strain gbp2, stronger effect = lower value 1.02 | locus YCL016C, strain dcc1, stronger effect = lower value 1.01 | locus YCL029C, strain bik1, stronger effect = lower value 0.99 | locus YCL061C, strain MRC1, stronger effect = lower value 1.01 | locus YCL069W, strain vba3, stronger effect = lower value 1.03 | locus YCR088W, strain abp1, stronger effect = lower value 1.02 | locus YDL005C, strain med2, stronger effect = lower value 1.03 | locus YDL035C, strain GPR1, stronger effect = lower value 1.01 | locus YDL040C, strain nat1, stronger effect = lower value 1.03 | locus YDL074C, strain BRE1, stronger effect = lower value 0.974 | locus YDL101C, strain DUN1, stronger effect = lower value 1.01 | locus YDL134C, strain PPH21, stronger effect = lower value 1.01 | locus YDL185W, strain tfp1, stronger effect = lower value 1 | locus YDL192W, strain arf1, stronger effect = lower value 1.01 | locus YDR001C, strain nth1, stronger effect = lower value 1.03 | locus YDR069C, strain doa4, stronger effect = lower value 1.02 | locus YDR101C, strain arx1, stronger effect = lower value 0.946 | locus YDR137W, strain rgp1, stronger effect = lower value 1.04 | locus YDR150W, strain NUM1, stronger effect = lower value 1 | locus YDR159W, strain sac3, stronger effect = lower value 1 | locus YDR162C, strain NBP2, stronger effect = lower value 1.02 | locus YDR195W, strain ref2 0.99 | locus YDR297W, strain sur2, stronger effect = lower value 1.02 | locus YDR318W, strain mcm21, stronger effect = lower value 1.01 | locus YDR334W, strain swr1, stronger effect = lower value 1.03 | locus YDR335W, strain msn5, stronger effect = lower value 1.01 | locus YDR388W, stronger effect = lower value 1.01 | locus YDR392W, strain spt3, stronger effect = lower value 1.06 | locus YDR502C, strain sam2, stronger effect = lower value 1 | locus YEL003W, strain gim4, stronger effect = lower value 1.02 | locus YEL037C, strain rad23, stronger effect = lower value 1.01 | locus YEL061C, strain CIN8 (second series), stronger effect = lower value 1.03 | locus YEL061C, strain CIN8, stronger effect = lower value 1 | locus YER015W, strain faa2, stronger effect = lower value 1.02 | locus YER016W, strain bim1, stronger effect = lower value 1.03 | locus YER110C, stronger effect = lower value 1.01 | locus YER111C, strain swi4, stronger effect = lower value 1.01 | locus YER155C, strain BEM2 (second series), stronger effect = lower value 1.06 | locus YER155C, strain BEM2, stronger effect = lower value 1.01 | locus YER167W, strain BCK2, stronger effect = lower value 1.01 | locus YFR010W, strain ubp6, stronger effect = lower value 1.01 | locus YGL078C, strain dbp3, stronger effect = lower value 1.01 | locus YGL086W, strain mad1, stronger effect = lower value 0.983 | locus YGL167C, strain pmr1, stronger effect = lower value 1.02 | locus YGL173C, strain kem1, stronger effect = lower value 1.05 | locus YGL227W, strain vid30, stronger effect = lower value 1.03 | locus YGL240W, strain doc1, stronger effect = lower value 1.04 | locus YGL248W, strain PDE1, stronger effect = lower value 0.996 | locus YGL253W, strain hxk2, stronger effect = lower value 1.03 | locus YGR135W, strain pre9, stronger effect = lower value 1.05 | locus YGR229C, strain SMI1, stronger effect = lower value 0.997 | locus YGR252W, strain gcn5, stronger effect = lower value 1.06 | locus YHR013C, strain ard1, stronger effect = lower value 1.08 | locus YHR027C, strain rpn1, stronger effect = lower value 1.02 | locus YHR030C, strain SLT2, stronger effect = lower value 1 and 0.985 | locus YHR079C, strain IRE1 (second series), stronger effect = lower value 1 | locus YHR079C, strain IRE1, stronger effect = lower value 0.979 | locus YHR094C, strain hxt1, stronger effect = lower value 1.01 | locus YHR129C, strain ARP1, stronger effect = lower value 1.02 | locus YHR142W, strain chs7, stronger effect = lower value 1.02 | locus YHR200W, strain rpn10, stronger effect = lower value 0.998 | locus YIL066C, strain RNR3, stronger effect = lower value 1 | locus YIL073C, strain SPO22, stronger effect = lower value 1.05 | locus YIL125W, strain kgd1, stronger effect = lower value 0.999 | locus YIR030C, strain dcg1, stronger effect = lower value 1 | locus YJL092W, strain hpr5, stronger effect = lower value 1.01 | locus YJL095W, strain BCK1 (second series), stronger effect = lower value 1.02 | locus YJL095W, strain BCK1, stronger effect = lower value 1 and 0.979 | locus YJL115W, strain asf1, stronger effect = lower value 1.02 | locus YJL129C, strain trk1, stronger effect = lower value 1.02 | locus YJL134W, strain LCB3, stronger effect = lower value 1.01 | locus YJL154C, strain vps35, stronger effect = lower value 1.02 | locus YJL164C, strain tpk1, stronger effect = lower value 1.01 | locus YJL166W, strain qcr8, stronger effect = lower value 1.02 | locus YJL168C, strain set2, stronger effect = lower value 0.997 | locus YJL187C, strain SWE1 (second series), stronger effect = lower value 0.989 | locus YJL187C, strain SWE1, stronger effect = lower value 1.02 | locus YJR043C, strain POL32, stronger effect = lower value 0.99
